From PubChem BioAssay (EPA / NIEHS)
Activity calls are given as the source filed them. Rule for the calls: active = hit-call score of the fitted dose curve at least 0.9, where 1 is the maximum; inactive = score below 0.9.

Assays:
[1] = biological target: CCAAT/enhancer-binding protein beta (Homo sapiens) (UniProt P17676); experiment: ATG_C_EBP_CIS: Attagene CIS-FACTORIAL HepG2 Assay for human CCAAT/Enhancer Binding Protein (C/EBP) beta (AID 2282927); conditions: HepG2 Attagene cis-factorial transcription factor reporter; actives raise or lower the signal
CCAAT/enhancer-binding protein beta (Homo sapiens), sequence (P17676 whole entry, looked up): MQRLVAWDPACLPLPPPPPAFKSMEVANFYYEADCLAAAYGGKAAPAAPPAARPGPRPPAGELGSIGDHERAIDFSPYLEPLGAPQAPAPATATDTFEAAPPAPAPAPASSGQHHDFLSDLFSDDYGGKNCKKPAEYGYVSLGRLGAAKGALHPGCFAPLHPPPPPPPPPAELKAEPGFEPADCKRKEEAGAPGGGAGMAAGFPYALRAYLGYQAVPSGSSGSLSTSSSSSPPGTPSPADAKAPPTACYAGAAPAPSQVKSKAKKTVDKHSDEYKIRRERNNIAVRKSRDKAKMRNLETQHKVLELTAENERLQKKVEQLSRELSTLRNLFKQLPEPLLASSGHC
In short: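 Endogenous transcription factor activity in human liver HepG2 cells is inferred from induction of a CEBPB-linked reporter mRNA. Exposure lasts 24 h; activity is fitted in both directions relative to DMSO.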

[2] = ATG_CMV_CIS: Attagene CIS-FACTORIAL HepG2 Assay for human CMV (Internal Marker) (AID 2282928); conditions: HepG2 CMV promoter reporter, transcription factor profiling; actives raise or lower the signal;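 note: endpoint acts as a background internal control marker rather than a target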
In short: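 Fluorescence intensity of RT-PCR-derived reporter fragments, resolved by capillary electrophoresis, gives the signal. HepG2 liver cells bearing transfected cis-element reporters were treated 24 h; activity in either direction was fit relative to DMSO-treated controls.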

[3] = ATG_DR4_LXR_CIS: Attagene CIS-FACTORIAL HepG2 Assay for human Liver X Receptor (LXR), DR4 submotif (AID 2282929); conditions: HepG2 Attagene DR4 cis-reporter, mRNA transcription; actives raise or lower the signal
In short: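 Cells were transfected with multiple reporter transcription units, exposed to chemicals for 24 hours, then lysed for RNA. Reporter mRNA induction was measured by RT-PCR with capillary electrophoresis detection and fitted in both directions relative to DMSO.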

[4] = biological target: Aryl hydrocarbon receptor (Homo sapiens) (UniProt P35869); experiment: ATG_Ahr_CIS: Attagene CIS-FACTORIAL HepG2 Assay for human Aryl Hydrocarbon Receptor (Ahr) (AID 2282930); conditions: HepG2 AhR cis-factorial reporter transcription; actives raise or lower the signal
Aryl hydrocarbon receptor (Homo sapiens), sequence (P35869 whole entry, looked up): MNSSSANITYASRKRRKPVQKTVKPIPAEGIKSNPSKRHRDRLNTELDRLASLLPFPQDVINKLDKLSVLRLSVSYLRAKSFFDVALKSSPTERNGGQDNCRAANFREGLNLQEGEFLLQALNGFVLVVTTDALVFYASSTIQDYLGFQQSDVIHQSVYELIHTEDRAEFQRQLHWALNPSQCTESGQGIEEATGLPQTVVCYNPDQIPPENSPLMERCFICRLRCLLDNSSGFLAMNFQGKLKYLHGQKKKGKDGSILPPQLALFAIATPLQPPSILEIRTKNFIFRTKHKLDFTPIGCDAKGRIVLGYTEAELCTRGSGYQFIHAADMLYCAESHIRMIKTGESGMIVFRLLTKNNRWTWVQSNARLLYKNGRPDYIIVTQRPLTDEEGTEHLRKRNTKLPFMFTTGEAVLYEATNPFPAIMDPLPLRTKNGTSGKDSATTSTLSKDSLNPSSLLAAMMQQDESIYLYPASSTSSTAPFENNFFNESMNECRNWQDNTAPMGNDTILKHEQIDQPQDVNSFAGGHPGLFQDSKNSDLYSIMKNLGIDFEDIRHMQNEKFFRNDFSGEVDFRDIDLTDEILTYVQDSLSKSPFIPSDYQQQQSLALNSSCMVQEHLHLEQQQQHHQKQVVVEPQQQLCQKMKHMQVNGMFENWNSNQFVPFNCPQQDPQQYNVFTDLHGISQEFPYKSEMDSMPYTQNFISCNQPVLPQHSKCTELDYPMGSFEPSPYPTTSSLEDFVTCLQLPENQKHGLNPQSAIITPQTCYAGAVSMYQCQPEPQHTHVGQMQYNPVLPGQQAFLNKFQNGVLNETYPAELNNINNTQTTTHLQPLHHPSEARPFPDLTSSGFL
In short: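 Transient MRTU transfection of HepG2 → 24 h compound exposure → total RNA, oligo(dT) RT → PCR, 6-FAM extension, HpaI cut → CE fluorescence. DMSO = baseline; bidirectional curve fit.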

[5] = ATG_AP_1_CIS: Attagene CIS-FACTORIAL HepG2 Assay for human Activator Protein 1 (AP-1) (AID 2282931); conditions: HepG2 Attagene cis-factorial AP-1 reporter mRNA; actives raise or lower the signal
In short: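 Endogenous transcription-factor activity in human HepG2 liver cells is read through a cis-promoter reporter transcript, sampled 24 h after dosing. Detection uses RT-PCR with capillary electrophoresis; values come from bidirectional fitting relative to DMSO.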

[6] = ATG_AP_2_CIS: Attagene CIS-FACTORIAL HepG2 Assay for human Activator Protein 2 (AP-2) (AID 2282932); conditions: HepG2 AP-2 cis-reporter, Attagene transcription factor profiling; actives raise or lower the signal
In short: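 Endogenous transcription factor activity is reported through transfected multiplex reporter constructs in HepG2, after 24 h of compound exposure. Transcripts were quantified by RT-PCR and capillary electrophoresis of fluorescent fragments. Bidirectional fit against DMSO.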

[7] = biological target: Retinoic acid receptor alpha (Homo sapiens) (UniProt P10276); experiment: ATG_DR5_RAR_CIS: Attagene CIS-FACTORIAL HepG2 Assay for human Retinoic Acid Receptor Alpha (RARE), DR5 submotif (AID 2282934); conditions: HepG2 Attagene cis-factorial RARE DR5 reporter, mRNA; actives raise or lower the signal
Retinoic acid receptor alpha (Homo sapiens), sequence (P10276 whole entry, looked up): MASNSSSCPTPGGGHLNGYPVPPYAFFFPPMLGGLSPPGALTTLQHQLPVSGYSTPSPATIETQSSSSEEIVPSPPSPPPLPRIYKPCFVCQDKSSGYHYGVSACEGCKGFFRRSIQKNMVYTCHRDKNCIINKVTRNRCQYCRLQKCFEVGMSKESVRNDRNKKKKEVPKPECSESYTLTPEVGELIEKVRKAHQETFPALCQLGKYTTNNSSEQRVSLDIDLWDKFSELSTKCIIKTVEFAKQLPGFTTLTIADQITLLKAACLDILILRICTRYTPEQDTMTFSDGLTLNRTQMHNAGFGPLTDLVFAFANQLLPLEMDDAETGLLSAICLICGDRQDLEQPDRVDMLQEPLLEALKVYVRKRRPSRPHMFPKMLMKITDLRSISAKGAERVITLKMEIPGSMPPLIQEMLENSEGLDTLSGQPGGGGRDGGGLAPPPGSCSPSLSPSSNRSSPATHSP
In short: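 Transient MRTU transfection of HepG2; 24 h compound treatment; TriZol RNA, oligo(dT) RT, PCR, FAM labelling, capillary electrophoresis. Bidirectional fit vs DMSO. Endogenous TF activity at DR5 RARE.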

[8] = biological target: Transcription factor E2F1 (Homo sapiens) (UniProt Q01094); experiment: ATG_E2F_CIS: Attagene CIS-FACTORIAL HepG2 Assay for human E2F Transcription Factor 1 (AID 2282935); conditions: HepG2 Attagene cis-reporter, E2F reporter RNA transcripts; actives raise or lower the signal
Transcription factor E2F1 (Homo sapiens), sequence (Q01094 whole entry, looked up): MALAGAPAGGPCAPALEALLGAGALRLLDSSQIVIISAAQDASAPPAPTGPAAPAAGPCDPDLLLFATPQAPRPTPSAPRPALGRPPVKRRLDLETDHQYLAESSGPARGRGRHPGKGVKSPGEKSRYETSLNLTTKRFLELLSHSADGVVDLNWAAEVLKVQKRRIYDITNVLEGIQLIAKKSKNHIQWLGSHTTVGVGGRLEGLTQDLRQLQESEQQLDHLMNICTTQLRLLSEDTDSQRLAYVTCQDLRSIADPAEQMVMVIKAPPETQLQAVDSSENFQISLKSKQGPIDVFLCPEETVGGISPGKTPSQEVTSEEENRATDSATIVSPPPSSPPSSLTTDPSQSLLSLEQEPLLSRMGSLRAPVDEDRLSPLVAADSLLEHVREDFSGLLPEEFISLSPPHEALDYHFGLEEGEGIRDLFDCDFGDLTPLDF
In short: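 Gain or loss of reporter transcript, fitted against DMSO, reflects E2F1-driven transcription. Transiently transfected HepG2 dosed 24 h before RNA isolation. Quantified by fluorescent RT-PCR products separated by capillary electrophoresis.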

[9] = ATG_E_Box_CIS: Attagene CIS-FACTORIAL HepG2 Assay for human Enhancer Box (E-box) (AID 2282936); conditions: HepG2 E-box cis-reporter transcription, actives raise or lower the signal
In short: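 E-box-driven reporter transcripts measured in transiently transfected HepG2 after 24 h exposure: RNA reverse-transcribed, PCR-amplified, fluorescently labelled, digested and resolved by capillary electrophoresis. Gain or loss relative to DMSO.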

[10] = ATG_M_61_CIS: Attagene CIS-FACTORIAL HepG2 Assay for M61 Transcription Factor (Internal Marker) (AID 2282937); conditions: HepG2 Attagene CIS-FACTORIAL M61 internal marker reporter; actives raise or lower the signal
In short: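 Cells were transfected with reporter units under cis-regulatory promoters, treated with chemicals for 24 h, then lysed for RNA. Reporter transcripts were quantified by RT-PCR and capillary electrophoresis, and activity was fitted bidirectionally against DMSO.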

[11] = ATG_EGR_CIS: Attagene CIS-FACTORIAL HepG2 Assay for human Early Growth Response 1 (EGR1) (AID 2282938); conditions: HepG2 Attagene CIS-FACTORIAL EGR reporter mRNA; actives raise or lower the signal
In short: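 Endogenous TF activity in HepG2 liver cells was gauged through cis-promoter reporter constructs transiently transfected. After 24 h dosing, reporter mRNA was quantified by RT-PCR and capillary electrophoresis, and curves fitted in both directions versus DMSO.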

[12] = ATG_ERE_CIS: Attagene CIS-FACTORIAL HepG2 Assay for Estrogen Response Element (ERE) (AID 2282940); conditions: HepG2 ERE cis-reporter, Attagene RNA transcript; actives raise or lower the signal
In short: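 Human liver cells (HepG2) bearing transiently transfected, promoter-regulated reporter units were exposed 24 h. Reporter mRNA induction was detected by capillary electrophoresis of labelled RT-PCR products and fitted bidirectionally to DMSO.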

[13] = ATG_FoxO_CIS: Attagene CIS-FACTORIAL HepG2 Assay for human Forkhead box O (FoxO) (AID 2282943); conditions: HepG2 Attagene cis-reporter, FoxO element, mRNA; actives raise or lower the signal
In short: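 HepG2, transient MRTU transfection (cis element, endogenous TFs). Dose 24 h. TriZol RNA → oligo(dT) RT → PCR → 6-FAM primer extension → HpaI cut → CE. Gain/loss vs DMSO.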

[14] = ATG_GLI_CIS: Attagene CIS-FACTORIAL HepG2 Assay for human Zinc Finger Protein GLI1 (AID 2282945); conditions: HepG2, Attagene cis-factorial reporter mRNA, GLI element; actives raise or lower the signal
In short: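 Bidirectional curve fits relative to DMSO, using reporter mRNA levels from RT-PCR plus capillary electrophoresis. Cells were HepG2 transiently carrying cis-regulated reporter constructs, harvested 24 h after dosing.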

[15] = ATG_M_19_CIS: Attagene CIS-FACTORIAL HepG2 Assay for M19 Transcription Factor (Internal Marker) (AID 2282939); conditions: HepG2 Attagene CIS-FACTORIAL M19 internal marker reporter; actives raise or lower the signal
In short: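 Chemical-treated HepG2 (24 h) with MRTU constructs; reporter transcripts detected by fluorescent RT-PCR fragment analysis on capillary electrophoresis. Internal background marker, DMSO as baseline.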

[16] = ATG_Ets_CIS: Attagene CIS-FACTORIAL HepG2 Assay for human Erythroblast Transformation Specific (ETS) (AID 2282941); conditions: HepG2 ETS cis-reporter transcription, actives raise or lower the signal
In short: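 Multiplexed reporter transcript profiling: HepG2, 24 h treatment, total RNA to cDNA, PCR, 6-FAM labelling, HpaI cut, capillary electrophoresis. Gain- or loss-of-signal fitted against DMSO.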

[17] = biological target: Hepatocyte nuclear factor 3-beta (Homo sapiens) (UniProt Q9Y261); experiment: ATG_FoxA2_CIS: Attagene CIS-FACTORIAL HepG2 Assay for human Forkhead box A2 (FOXA2) (AID 2282942); conditions: HepG2 cis-reporter transcription factor activity, 24 h; actives raise or lower the signal
Hepatocyte nuclear factor 3-beta (Homo sapiens), sequence (Q9Y261 whole entry, looked up): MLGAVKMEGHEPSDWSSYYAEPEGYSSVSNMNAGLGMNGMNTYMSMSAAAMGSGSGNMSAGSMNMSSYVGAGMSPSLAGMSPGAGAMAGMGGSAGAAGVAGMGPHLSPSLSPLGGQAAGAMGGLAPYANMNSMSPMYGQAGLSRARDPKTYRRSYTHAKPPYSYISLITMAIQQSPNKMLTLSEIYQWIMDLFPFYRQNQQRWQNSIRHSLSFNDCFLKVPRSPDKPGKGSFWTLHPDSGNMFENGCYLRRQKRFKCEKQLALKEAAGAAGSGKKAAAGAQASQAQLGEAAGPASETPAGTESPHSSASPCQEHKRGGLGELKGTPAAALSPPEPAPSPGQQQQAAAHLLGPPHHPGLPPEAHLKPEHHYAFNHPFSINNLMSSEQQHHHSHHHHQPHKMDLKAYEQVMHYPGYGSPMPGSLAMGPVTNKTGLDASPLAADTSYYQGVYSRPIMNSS
In short: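 Endogenous transcription factor activity was read in HepG2 cells carrying transiently transfected cis-promoter reporter units. After 24 h dosing, reporter mRNA was quantified by RT-PCR and capillary electrophoresis, and values fitted bidirectionally versus DMSO.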

[18] = ATG_GATA_CIS: Attagene CIS-FACTORIAL HepG2 Assay for human GATA Binding Protein (AID 2282944); conditions: HepG2 GATA cis-element reporter, Attagene multiplex mRNA; actives raise or lower the signal
In short: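 Transfected cis-reporter HepG2 cells were treated with chemicals for 24 hours. Total RNA was then converted to cDNA, amplified with reporter-specific primers and analysed by fluorescent capillary electrophoresis, using DMSO-treated wells as baseline.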

[19] = biological target: Bile acid receptor (Homo sapiens) (UniProt Q96RI1); experiment: ATG_IR1_CIS: Attagene CIS-FACTORIAL HepG2 Assay for human Nuclear Receptor Subfamily 1 Group H Member 4 (NR1H4), IR1 submotif (AID 2282946); conditions: IR1 reporter transcription, actives raise or lower the signal
Bile acid receptor (Homo sapiens), sequence (Q96RI1 whole entry, looked up): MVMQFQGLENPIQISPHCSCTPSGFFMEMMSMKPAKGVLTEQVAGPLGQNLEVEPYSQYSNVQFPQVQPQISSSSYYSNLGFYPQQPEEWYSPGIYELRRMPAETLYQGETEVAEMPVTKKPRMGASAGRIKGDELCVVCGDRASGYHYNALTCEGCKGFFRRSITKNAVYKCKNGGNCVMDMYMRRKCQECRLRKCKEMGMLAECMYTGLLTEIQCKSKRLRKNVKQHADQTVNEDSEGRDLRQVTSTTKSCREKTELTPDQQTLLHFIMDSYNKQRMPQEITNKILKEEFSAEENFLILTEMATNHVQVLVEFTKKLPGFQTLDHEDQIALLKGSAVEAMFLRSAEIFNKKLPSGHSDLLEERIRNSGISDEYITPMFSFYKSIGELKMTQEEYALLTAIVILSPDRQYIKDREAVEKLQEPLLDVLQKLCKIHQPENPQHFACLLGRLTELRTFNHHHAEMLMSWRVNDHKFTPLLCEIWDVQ
In short: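 HepG2 cells transiently transfected with multiplexed cis-element reporter units read endogenous transcription factor activity. After 24 h compound exposure, reporter mRNA was quantified by RT-PCR, fluorescent labelling, HpaI digestion and capillary electrophoresis; bidirectional fitting versus DMSO baseline.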

Measured: AC50

ClC(Cl)=C(Cl)C(Cl)=C(Cl)Cl
inactive: [1] | [2] | [5] | [7] | [8] | [9] | [10] | [12]
active: [3] 100 µM | [4] 71.4 µM | [6] 165 µM | [11] 131 µM | [13] 180 µM | [14] 158 µM

ClCCBr
inactive: [1] | [2] | [3] | [4] | [5] | [6] | [8] | [9] | [10] | [11] | [15] | [12] | [16] | [17] | [13] | [18] | [14]

CCN(CC)C(=O)Cl
inactive: [1] | [2] | [3] | [4] | [5] | [6] | [8] | [9] | [10] | [11] | [15] | [16] | [17] | [13] | [18] | [14] | [19]
active: [12] 27.7 µM

Cc1cc(=O)[nH]o1
inactive: [1] | [2] | [3] | [4] | [5] | [6] | [8] | [9] | [10] | [11] | [15] | [16] | [17] | [13] | [18] | [14]
